Source: ChEMBL document CHEMBL3988442, “University of Dundee, Small-Polar-MMV Screening Library” (2021)
The campaign covered roughly 48,000 compounds. About 13,000 (27%) showed an effect of 50% or more. This is one part of the list.

Tested on: Wolbachia pipientis
Experiment: Anti-Wolbachia Cell-Based Screen
Assay type: functional
Parameters: scale not given: in the data most compounds retested in dose-response had high values
Details: 5 µM

| SMILES | Percent Effect |
| --- | --- |
| Cc1csc(N2CCN(C(=O)CCNc3ncccn3)CC2)n1 | -3.8% |
| CN(C)C(=O)COCc1cncc2c1CCN(Cc1cnn(C)c1)C2.O=C(O)C(F)(F)F.O=C(O)C(F)(F)F | -8.97% |
| Cc1cc(N2CCCC(OC(=O)CCc3cnn(C)c3)C2)nc(C)n1 (stereo unspecified) | 0.03167% |
| Cc1cnc(N2CCc3c(c(COc4cncnc4)nn3C)C2)nc1 | 94.36% |
| Cc1ccc(C(=O)NCC2Cc3ccccc3O2)cc1S(C)(=O)=O (stereo unspecified) | -52.49% |
| COc1cccc(OCC2CCCN(C(=O)Cc3cccc(O)c3)C2)c1 (stereo unspecified) | -41.73% |
| Cc1nn(C)c(Cl)c1C1CCCN1Cc1nc(-c2ccco2)no1 (stereo unspecified) | 77.16% |
| COCC(C)(CCO)NC(=O)Nc1cccc(F)c1C (stereo unspecified) | -3.176% |
| O=C(NCc1nc[nH]n1)c1cc(COc2cccc(F)c2)[nH]n1 | -19.41% |
| Cc1cnccc1-c1cnn(CCNC(=O)c2ccccn2)c1C1CC1.Cl | 221.9% |
| CN(C)C(=O)CN1CCc2ncnc(N(C)C)c2CC1.O=C(O)C(F)(F)F | 89.81% |
| CC(=O)N1CCC2(CC1)[C@@H]1CN(Cc3cccnc3)C[C@@H]1C(=O)N2C | -30.73% |
| Cc1cc(CSCc2csc(CS(C)(=O)=O)n2)no1 | 97.95% |
| COc1cccc(CC(=O)N2CCc3nc(C(N)=O)sc3CC2)c1 | -1.696% |
| O=C1OCCC1N1CCN(c2cnccn2)CC1 (stereo unspecified) | -13.03% |
| CC(C)(C)n1ncc2c(=O)n(CC(=O)NCc3ccco3)cnc21 | 3.142% |
| CNC(=O)NCC(=O)N(C)C(c1ccc(Cl)cc1)c1cccnc1 (stereo unspecified) | 108.8% |
| c1cncc(OCC2CN(Cc3ccco3)Cc3nccn3C2)c1 (stereo unspecified) | -2.745% |
| OCC1(Cc2ccc(Cl)cc2)CCN(Cc2ccccc2O)CC1 | -3.576% |
| CCS(=O)(=O)c1ccc(N2CCC(NC(=O)CCC(C)C)CC2)cc1 | 4.61% |
| C[C@@H]1CN(CC(C)(C)N2CCOCC2)C[C@@]1(O)C1CC1 | 17.03% |
| CC(C)c1noc(C(C)N2CCC(c3nc4ccccc4o3)CC2)n1 (stereo unspecified) | 1.795% |
| Cc1cc(-c2ccnn2C)nc(C2CCCN(S(C)(=O)=O)C2)n1 (stereo unspecified) | 122.2% |
| Cn1cc(C(=O)Nc2ccc3c(c2)N(C(=O)c2ccco2)CC3)nn1 | 115.2% |

| SMILES | Percent Effect |
| --- | --- |
| CCc1nc2n(n1)CC(NCC(=O)Nc1ccc(Cl)cn1)CC2 (stereo unspecified) | -9.728% |
| CC[C@H]1N(CC2CCOCC2)CCC[C@]12CCC(=O)N2.O=C(O)C(F)(F)F | -18.34% |
| Cn1cnc2c1CCN(CC(O)c1ccc3c(c1)OCCO3)C2 (stereo unspecified) | 2.698% |
| CCc1nccn1C1CCCN(C(=O)c2ccc3c(c2)OCO3)C1 (stereo unspecified) | 0.5679% |
| Cc1csc2ncc(-c3ccnc(N4CCCN(C)CC4)n3)c(=O)n12 | 84.49% |
| COCC(=O)N1CCC(C(=O)N(C)CCCc2nccn2C)CC1 | -11.58% |
| Cc1nc(C2CCCN2C(=O)Cn2cncn2)no1 (stereo unspecified) | 83.95% |
| O=C(CCCc1ccccn1)N1CCSC2(CCCCC2)C1 | -12.36% |
| CCCc1c(C2CCOC(C)(C)C2)nc(N)c(C#N)c1-c1cnn(C)c1 (stereo unspecified) | 105.7% |
| CNC(=O)c1cccnc1NCc1ccc(Cn2ccnc2)cc1 | -15.36% |
| Cc1ccc(CN(C)C(=O)CN2CCCC2Cn2cncn2)cc1 (stereo unspecified) | -14.18% |
| NCC1CN(c2nc(-c3cccnc3)nc3c2CCNCC3)CCO1 (stereo unspecified) | -59.49% |
| COCc1cn(CC2CCN(Cc3nc(C)c[nH]3)CC2)nn1 | 122.2% |
| O=C(Cc1ccc(F)cc1)NCCNS(=O)(=O)c1ccc(F)c(F)c1 | -6.551% |
| COc1ccccc1C(C)(C)NCc1ccc(C)o1 | 6.664% |
| Cc1nnc2n1CCN(C(C(=O)NC1CC1)c1ccccc1)C2 (stereo unspecified) | -4.736% |
| CC(C)(C)C(=O)NCCc1ccn(-c2ccccc2)n1 | 8.286% |
| COc1ccc(CN2CCO[C@@H]3C[C@@H](C(=O)NC(C)C)C[C@H]32)cc1.O=C(O)C(F)(F)F | -0.6614% |
| COC(=O)C(NC(=O)c1ccc(N(C)C)nc1)c1ccccc1 (stereo unspecified) | 15.6% |
| CC(C)(C)c1coc([C@@H]2COCCN2Cc2ccccc2)n1 | -6.681% |
| CN(C)C(=O)COCC1CN(Cc2cccs2)Cc2ncn(C)c21.O=C(O)C(F)(F)F.O=C(O)C(F)(F)F (stereo unspecified) | 100.2% |
| CCOc1ccc(CC(CNC(=O)c2ccoc2C)C(N)=O)cc1 (stereo unspecified) | -14.81% |
| CCc1n[nH]c(C2CN(CCc3ccncc3)CCO2)n1 (stereo unspecified) | 1.737% |
| O=C(c1ccco1)N1CCC(n2nc(-c3ccco3)ccc2=O)CC1 | 74.86% |

| SMILES | Percent Effect |
| --- | --- |
| CCOC(=O)C1CCCN(c2nccc(-n3nc(C)cc3C)n2)C1 (stereo unspecified) | 112.5% |
| COCCCn1cnnc1C(C)NC(=O)c1[nH]c2ccc(C)cc2c1C (stereo unspecified) | 21.75% |
| COc1cccc(CCC(=O)N2CCN(Cc3noc(C)n3)CC2)c1 | -5.031% |
| CC(CN1CCN(C)CC1)NC(=O)c1cc(Cl)c2c(c1)OCO2 (stereo unspecified) | -52.56% |
| NCCC(=O)N1CCC2(CC1)CN(C(=O)Cc1cccc(Cl)c1)CCO2 | 105.1% |
| CNS(=O)(=O)CCNCC1(O)CCCN(CCC2CCCCC2)C1=O (stereo unspecified) | 1.698% |
| NC(=O)N1CCC2(CCN(C(=O)c3cccnc3)CC2)C1.O=C(O)C(F)(F)F | 118.8% |
| CCc1nnc2n1CCN(C(=O)c1cc3cc(F)ccc3[nH]1)C2 | 1.688% |
| CCc1nccn1C1CCCN(C(=O)CCc2nccs2)C1 (stereo unspecified) | 3.707% |
| O=C1CC(c2ccc(C(=O)O)cc2)c2ncn(-c3ccccc3)c2N1 (stereo unspecified) | 13.74% |
| COc1cc(-c2nc3c([nH]2)CCCNC3=O)ccc1OC(C)C | 84.8% |
| COc1ccccc1C(NC(=O)C1CCC1)c1noc(C)n1 (stereo unspecified) | -10.07% |
| Cc1noc(C)c1CN1CCOCC12CCN(c1cnccn1)CC2.O=C(O)C(F)(F)F | 82.98% |
| FC(F)(F)Cc1noc(CN2CCCC2c2noc(C3CC3)n2)n1 (stereo unspecified) | 0.1706% |
| OC(CNCCn1cccn1)COc1ccc2ccccc2c1 (stereo unspecified) | -4.73% |
| CCCc1cc(NCc2cc(C)on2)n2nccc2n1 | 18.67% |
| c1cnc(N2CCC3(CCCN(CC4CCCCC4)C3)C2)cn1 (stereo unspecified) | 13.44% |
| CC(c1cccc(S(N)(=O)=O)c1)N(C)CCCOc1ccccc1 (stereo unspecified) | 114.5% |
| COCC1CC2(CCN(C(=O)c3cc(C)oc3C)CC2)CN1C(C)C.O=C(O)C(F)(F)F (stereo unspecified) | 17.98% |
| N#Cc1cccnc1N1CCC(c2nc(C(F)(F)F)c[nH]2)CC1 | -10.33% |
| Cc1ncc(CC(=O)N2CCC(N3C[C@@H](C)O[C@@H](C)C3)CC2)c(=O)[nH]1 | -13.09% |
| O=C(COCC1CC1)Nc1cc(-c2ccc(Br)s2)n[nH]1 | -5.562% |
| CN(CCO)C[C@@H]1CN(Cc2ccccc2-c2ccccc2)C[C@@H]1CO | -1.449% |
